Assay outcomes from PubChem.
Only some compounds are listed: those with a hit (about 4.5% of all), similar ones and a draw of the others.
HEK293 cAMP ctrl: raises cAMP in parental HEK293 cells, TSHR agonist counter-screen; Potency, µM (doses to about 57.1 µM), most hits filed as activators; AID 938; hit rate 2.5% among 73,000; parental HEK293 CNG cAMP sensor, membrane potential fluorescence; further: nearly all actives have a fitted effect of over 55% in size
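Parental HEK 293 cells stably expressing a cAMP-gated CNG channel were loaded with membrane potential dye containing 100 uM RO 20-1724 for 60 min. Compound added for 30 min; depolarization read as fluorescence intensity at 590 nm.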
TSHR ag: activates the human thyroid stimulating hormone receptor. HEK293-CNG-TSHR cells (CNG channel as cAMP sensor), membrane potential dye, cAMP. Potency, µM (top dose mostly 57.1 µM), actives largely listed as activators. hit rate 0.48% among 73,000. AID 926; active means well fitted activation curve with a large enough effect in the main read-out, with a control signal flat, not every such curve was filed as active; inconclusive means small, poorly fitted or top-dose-only effect, or a change in a side signal; inactive means no such curve, though single readings can be large or run the other way; reference of the percent scale not stated here;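 further: the control signal comes from parental cells without the receptor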
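HEK 293 cells stably expressing TSHR and a modified CNG channel, with CNG-only parental cells as counterscreen, were preloaded 60 min at room temperature with membrane potential dye containing 100 uM RO 20-1724. Compound exposure was 30 min, and depolarization was read as fluorescence at 590 nm.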
Casp7 inh: caspase-7 (human) inhibition, allosteric or competitive | P55210 | recombinant caspase-7, Ac-DEVD-AFC fluorescence rate | Potency, µM (titrated, usually from 57.5 µM), actives largely listed as inhibitors | hit rate 0.02% among 75,000 | AID 889; active means well fitted inhibition curve with a large enough effect in the main read-out, with a control signal flat, not every such curve was filed as active; inconclusive means small, poorly fitted or top-dose-only effect, or a change in a side signal
ERK AVP inh: inhibitors of vasopressin-stimulated ERK signaling pathway. HEK293-V1b, vasopressin-stimulated pERK AlphaScreen. Potency, µM (highest dose often 57.5 µM), hits mostly inhibitors. hit rate 0.99% among 72,000; further: nearly all actives have a fitted effect of over 55% in size
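V1b-HEK293 cells; cpd 30 min 37C; 25 nM vasopressin 5 min; lyse 10 min; AlphaScreen beads 5 hr RT. Normalized to DMSO basal and 25 nM vasopressin; AC50 by Hill fit.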
GBA mod: modulators of human glucocerebrosidase; P04062; purified enzyme, resorufin glucoside fluorescence (screen aimed at inhibitors), 20 min; Potency, µM; hit rate 1.1% among 48,000; AID 360; in the data active means potency below about 15 µM; inconclusive means mostly about 16 µM to 33 µM;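 further: the screen sought inhibitors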
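Normal human glucocerebrosidase (0.2 nM final) was assayed with resorufin β-D-glucopyranoside (30 uM final) in 50mM citric acid/KH2PO4, 10mM sodium taurocholate, 0.01% tween-20, pH 5.9. Compounds were titrated; fluorescence (Ex 548, Em 600) read after 20 min at RT.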
Caspase-1 inhib: blocks human caspase-1 allosterically or competitively | P29466 | Potency, µM (doses to about 57.5 µM), actives largely listed as inhibitors | hit rate 0.03% among 75,000 | Caspase-1 enzyme, Ac-WEHD-AFC fluorogenic rate | AID 900
Each line names hits and unclear results; the compound was inactive in the other large screens. Unless noted, the call rests on the fitted dose curve; in most records, active means well fitted curve in the direction sought with a large enough effect; inconclusive means small, poorly fitted or top-dose-only effect, or another doubt; inactive means no such curve, though single readings can be large; an effect the other way counts as inactive or inconclusive.

COc1ccc(C(C(=O)NC2CCCC2)N(C(=O)c2ccco2)c2ccc3c(c2)OCO3)cc1OC (stereo not given)	TSHR ag 10µM
CCN(CC)CCn1c(-c2ccccc2)nc2c(NCCO)nc(C)nc21	none (no result: GBA mod)
COc1ccc(-c2nnc(CSc3nc4ccccc4c(=O)n3CC(C)C)o2)cc1OC	HEK293 cAMP ctrl 7.9µM, TSHR ag inconclusive, ERK AVP inh inconclusive
O=C(CCCSc1nnc(-c2cccs2)n1CC1CCCO1)c1ccccc1 (stereo not given)	HEK293 cAMP ctrl inconclusive, TSHR ag inconclusive
COCc1nnc(NC(=O)c2sc3ccccc3c2Cl)s1	none
Cn1c(C(=O)N2CCCC(C(=O)NCCCc3ccccc3)C2)cc2sccc21 (stereo not given)	HEK293 cAMP ctrl inconclusive, TSHR ag inconclusive, ERK AVP inh 20µM
CCCCCn1c(=N)n(CC(O)COc2ccccc2OC)c2ccccc21 (stereo not given)	HEK293 cAMP ctrl inconclusive, TSHR ag inconclusive, ERK AVP inh 13µM (no result: GBA mod)
COc1ccc(CCNc2nc(C)nc3c2oc2ccccc23)cc1OC	HEK293 cAMP ctrl inconclusive, TSHR ag inconclusive, ERK AVP inh 13µM
COc1cccc(-c2nnc(SCC(=O)OC(C)C)n2Cc2ccco2)c1	HEK293 cAMP ctrl 16µM, TSHR ag inconclusive
Fc1ccc(Nc2ccnc(-c3ccoc3)n2)cc1	ERK AVP inh 32µM (no result: GBA mod)
Cc1cc(C)n(-c2nnc(C)n2/N=C/c2ccccc2OCc2ccccc2Cl)n1	HEK293 cAMP ctrl 1.3µM, TSHR ag inconclusive, ERK AVP inh inconclusive (no result: GBA mod)
COc1ccc(N2CCN(Cc3nc(N)nc(Nc4ccccc4OC)n3)CC2)cc1	GBA mod 3.9
Fc1ccc(CSc2nnc(-c3cnccn3)n2Cc2ccco2)cc1	ERK AVP inh inconclusive
O=S(=O)(c1ccc(NC2CCCc3ccccc32)nc1)N1CCOCC1 (stereo not given)	none (no result: GBA mod)
Nc1nonc1-c1noc(N2CCCCC2)n1	HEK293 cAMP ctrl 10µM, TSHR ag inconclusive
CCN(CC)S(=O)(=O)c1ccc(NC2CCCc3ccccc32)nc1 (stereo not given)	HEK293 cAMP ctrl 25µM, TSHR ag inconclusive
CC[C@@H]1OC(=O)[C@H](C)[C@H](O[C@@H]2C[C@](C)(OC)[C@H](O)[C@H](C)O2)[C@H](C)[C@H](O[C@@H]2O[C@@H](C)C[C@@H](N(C)C)[C@@H]2O)[C@](C)(O)C[C@H](C)C(=NOCOCCOC)[C@H](C)[C@H](O)[C@]1(C)O	none (no result: GBA mod)
N#CC1=C(SCC(=O)NC2CC2)NC(=O)C(C#N)C12CCCCC2 (stereo not given)	none
Cc1cc(C)n(-c2ccn(Cc3ccc(Cl)cc3Cl)c(=O)n2)n1	HEK293 cAMP ctrl 16µM, TSHR ag inconclusive
CCc1cccc(NC(=O)CCc2nc(-c3cccs3)no2)c1	ERK AVP inh 25µM (no result: GBA mod)
CCOC(=O)c1ccc(NC(=O)CCc2nc(-c3ccccc3)no2)cc1	ERK AVP inh 16µM
O=C(OCC(=O)N1CCN(C(=O)c2ccco2)CC1)c1cc(-c2ccccc2)nc2ccccc12	ERK AVP inh 20µM
Nc1ncn([C@@H]2O[C@@H](CO)[C@@H](O)[C@H]2O)c(=O)n1	none (no result: Casp7 inh, ERK AVP inh, GBA mod, Caspase-1 inhib)
COc1ccc(OCCn2c(=N)n(CCO)c3ccccc32)cc1	GBA mod 4.3
C[C@H]1CC(C)(C)C[C@@](OCCN2CCCCC2)(c2ccccc2)C1	HEK293 cAMP ctrl 5µM, TSHR ag inconclusive (no result: GBA mod)
Cc1ccc(NC(=O)CCn2cnc3ccccc3c2=O)cc1Cl	GBA mod 6.5
CCOc1ccc(C(C)=O)cc1CSc1nnc(-c2cccs2)n1CC1CCCO1 (stereo not given)	HEK293 cAMP ctrl 10µM, TSHR ag inconclusive
CN(C)c1ccc(-c2cncnc2-n2ccnc2)cc1	ERK AVP inh 16µM (no result: GBA mod)
COC(=O)[C@@]1(Cc2ccccc2)[C@H]2c3cc(C(=O)N4CCCC4)n(Cc4cc(F)cc5c4OCOC5)c3C[C@H]2CN1C(=O)c1ccccc1	HEK293 cAMP ctrl 2.5µM, TSHR ag inconclusive (no result: GBA mod)
CCSC1=C(C#N)C(c2ccc(OC)c(OC)c2)CC(=O)N1 (stereo not given)	none
COc1ccccc1-c1nc(C#N)c(N2CCc3ccccc3C2)o1	HEK293 cAMP ctrl inconclusive, TSHR ag inconclusive, ERK AVP inh 20µM
COc1ccc(-n2c(SC3CCOC3=O)nc3ccccc32)cc1 (stereo not given)	HEK293 cAMP ctrl inconclusive, TSHR ag inconclusive
C[C@@]12CC(=O)[C@@H]3[C@@H](CCC4=CC(=O)CC[C@]43C)[C@@H]1CC=C2CC(=O)O	none (no result: GBA mod)
